Screening results from PubChem.
S-ASM inh: Inhibitors of Secretory Acid Sphingomyelinase (S-ASM): qHTS; Sphingomyelin phosphodiesterase (Homo sapiens), P17405; placental ASM, HMU-PC fluorogenic substrate, 60 min; Potency, µM (doses to about 57.5 µM), inactives show top-dose activity change, negative = inhibition, hits mostly inhibitors; 0.006% of 340,000 active; AID 504937, 2011; further: potency means the concentration at half of the fitted maximal effect
Target sequence (P17405 47-631 limits assumed): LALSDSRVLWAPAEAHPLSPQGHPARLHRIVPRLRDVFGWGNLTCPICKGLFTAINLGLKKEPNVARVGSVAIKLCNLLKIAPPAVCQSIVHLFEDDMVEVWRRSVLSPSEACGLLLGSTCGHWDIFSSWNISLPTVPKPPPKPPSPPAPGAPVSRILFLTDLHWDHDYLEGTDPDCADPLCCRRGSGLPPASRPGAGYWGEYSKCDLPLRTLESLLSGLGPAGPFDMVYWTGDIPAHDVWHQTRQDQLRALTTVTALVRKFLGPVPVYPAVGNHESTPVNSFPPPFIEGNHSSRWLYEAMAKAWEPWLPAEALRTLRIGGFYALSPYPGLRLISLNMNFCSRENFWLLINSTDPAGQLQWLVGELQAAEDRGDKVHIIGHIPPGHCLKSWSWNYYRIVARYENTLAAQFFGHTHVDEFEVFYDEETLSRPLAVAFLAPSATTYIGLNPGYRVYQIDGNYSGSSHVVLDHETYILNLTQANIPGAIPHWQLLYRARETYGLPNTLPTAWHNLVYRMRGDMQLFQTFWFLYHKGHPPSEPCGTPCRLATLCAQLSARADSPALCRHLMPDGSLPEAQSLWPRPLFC
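HMU-PC0 cleavage (9 uM final) by human placental ASM, 60 min at 37 °C following 10 min compound exposure at RT; stopped at pH 10, fluorescence Ex 386/Em 447 nm.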
miR-21 reporter: qHTS Assay for Modulators of miRNAs and/orActivators of miR-21; AID 2288, 2010; 340,000 tested, under 10 active; Potency, µM (doses to about 38.3 µM), without a hit: at the top dose activity change, positive = activation, most hits filed as activators; HeLa miR-21 FLuc reporter, luciferase, 48 h;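 further: % of control where 0% means no effect; miR-21 action dims this reporter so a rising signal means less miR-21 action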
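Using DMEM plus 10% FBS, HeLa miR-21-FLuc cells are incubated with test compounds (final up to about 40uM) for 48 hours; firefly luciferase signal is then imaged following reagent-mediated lysis.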
RXFP1 antag: qHTS Assay for Antagonists of the Relaxin Receptor RXFP1. Relaxin receptor 1 (Homo sapiens), Q9HBX9. HEK293-RXFP1, relaxin-stimulated cAMP HTRF, 30 min; hits give low values. activity change, negative = inhibition, % at 57.5 µM. 0.59% of 350,000 active;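 active means activity change of -60% or lower, but not beyond a set lower limit; inconclusive means change between -60% and -40%, or beyond the set limit; inactive means change above -40%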; further: on the % scale 0 is the no-effect control and ±100 the full control effect
Mito fusion act: qHTS Assay for Small Molecule Inhibitors of Mitochondrial Division or Activators of Mitochondrial Fusion; Potency, µM (series often up to 46.1 µM), for inactives: top-dose growth rescue (activation), hits mostly activators; AID 485298, 2010; 0.23% of 320,000 active; S. cerevisiae fusion-defective mutant growth rescue, CellTiterGlo 48 h; further: potency means the concentration at half of the fitted maximal effect; % of control where 0% means no effect; nearly all actives have a fitted effect of over 45% in size
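Growth-rescue viability read-out: after 48 h at the non-permissive 37C in glycerol/ethanol YPEG, yeast mitochondrial fusion mutants are measured by CellTiterGlo luminescence; compounds (23 nl pinned per well) restoring growth score as division inhibitors or fusion activators.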
ERG Ets-DNA blk: qHTS for Small Molecule Inhibitors of the ERG Ets/DNA interaction; 0.028% of 370,000 active; AID 624246, 2012; fluorescence polarization, His-ERG Ets domain / labelled DNA; Potency, µM (top dose mostly 76.9 µM), inactives show at the highest dose FP activity, negative = inhibition, hits mostly inhibitors; active means well fitted inhibition curve with a large enough effect in the polarisation, with a control signal flat; inconclusive means small, poorly fitted or top-dose-only effect, or effect the other way, or a change in a side signal; inactive means no such curve, though single readings can be large or run the other way; the % refers to the polarisation;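 further: polarization taken with two DNA probes labelled with fluorescein and Texas red; potency means the concentration at half of the fitted maximal effect; % of control where 0% means no effect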
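His-tagged ERG Ets domain (1 uM in the protein solution; 300mM KCl, 50mM Tris-HCl, 1mM EDTA, 1mM DTT, pH 7.5) received compound, then a probe mix of 5 nM fluorescein-DNA and 100nM Texas-615-DNA. Fluorescence polarization was read for both dyes.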
RXFP1 ag: qHTS Assay for Agonists of the Relaxin Receptor RXFP1; Relaxin receptor 1 (Homo sapiens), Q9HBX9; HEK293T-RXFP1 cAMP TR-FRET, 30 min; response scale: percent of porcine relaxin response, buffer zero; Potency, µM (titrated, usually from 57.5 µM), without a hit: at the top dose activation, usual class: activators; 0.3% of 370,000 active; AID 2676, 2010; further: potency means the concentration at half of the fitted maximal effect; on the % scale 0 is the no-effect control and ±100 the full control effect; nearly all actives have a fitted effect of over 60% in size
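HEK293T cells stably expressing RXFP1 were pretreated with the PDE4 inhibitor Ro 20174, exposed to compounds for 30 min at 37C, lysed, and cAMP was read by TR-FRET. Data normalized to buffer (basal) and 29 nM porcine relaxin (100%).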
Active calls of the source: *; ? = inconclusive; / = no result shown. Only some compounds are listed: those with a hit (about 0.72% of all), similar ones and a draw of the others. Unless noted, the call rests on the fitted dose curve; in most records, active means well fitted curve in the direction sought with a large enough effect; inconclusive means small, poorly fitted or top-dose-only effect, or another doubt; inactive means no such curve, though single readings can be large; an effect the other way counts as inactive or inconclusive.

SMILES	S-ASM inh	miR-21 reporter	RXFP1 antag	Mito fusion act	ERG Ets-DNA blk	RXFP1 ag
CCOc1ccccc1CN1CCc2nc(N3CCN(c4ccccc4F)CC3)ncc2C1	/	?	-60*	/	0%	6%
CC[C@]12c3[nH]c4cc(CCC(=O)N(C)C)ccc4c3CCN1C(=O)[C@@H](CC(=O)NCCCn1ccnc1)C[C@@H]2C(=O)N1CCN(C(=O)c2ccco2)CC1	1%	/	/	/	-6%	/
Cc1ccc(OCC(O)CNC2CCCC2)c(C)c1 (stereo unspecified)	-1%	-2%	7	-7%	13%	0%
O=C(Nc1cccc(C(F)(F)F)c1)c1cc(CN2CCOCC2)on1	/	0%	3	/	-1%	-2%
O=C(Cn1nc(N2CCN(c3ccccc3)CC2)ccc1=O)NCc1cccc(Cl)c1	/	14%	-26	/	1%	0%
O=C(CS(=O)(=O)c1nc(-c2ccc(Cl)cc2)cn1-c1ccccc1)Nc1ccc(F)cc1F	/	1%	-64*	/	2%	-3%
CCC(=O)Nc1cccc(C(=O)OCc2cccc([N+](=O)[O-])c2)c1	-1%	-2%	-2	-3%	7.1µM*	5%
Cc1sc2ncn(CC(=O)Nc3ccc(C(C)C)cc3)c(=O)c2c1S(=O)(=O)N1CCN(c2ncccn2)CC1	/	-4%	/	/	-2%	25µM*
CC(C)OC(=O)c1c(-c2ccccc2)c(-c2ccccc2)nn(C)c1=O	/	12µM*	-34	/	3%	-2%
O=C1c2cccnc2C(=O)N1Cc1ccc(F)cc1S(=O)(=O)NCc1ccco1	-2%	4%	16	-8%	9%	25µM*
CO/N=C(\C(=O)O)c1csc(NC(=O)CCl)n1	/	/	4	/	/	/
CC(C)(C)c1ccc(OCC(=O)N2CCN(c3ccccn3)CC2)cc1	-2%	/	-5	4%	3%	0%
C=CCn1c(NC(=O)c2ccco2)c(S(=O)(=O)c2ccccc2)c2nc3ccccc3nc21	/	1%	/	6%	/	10%
Oc1ccc(-c2csc(Nc3ccccn3)n2)cc1O	-4%	-69%	-63*	-4%	0%	-2%
COc1n[nH]c(C(=O)Nc2cc(F)ccc2C)c1[N+](=O)[O-]	4%	0%	-4	7.1µM*	-11%	3%
O=C(/C=C\c1ccco1)NC(=S)Nc1ccccc1O	-6%	-8%	8	3%	34%	-1%
CCC(=O)N1N=C(c2cccs2)CC1c1ccc(OC)cc1 (stereo unspecified)	2%	-16%	3	3%	0%	0%
CC(C)c1nc(N2CCN(C(=O)c3ccccc3)CC2)c(C#N)c2c1COC(C)(C)C2	0%	-2%	4	15%	8%	4%
O=C(CN1C(=O)COc2ccc(S(=O)(=O)N3CCOCC3)cc21)N1CCN(c2ccc(Cl)cc2)CC1	/	3%	/	/	-16%	1%
O=C(/C=C/c1ccc(O)c(O)c1)c1ccccc1O	-12%	-58%	-14	4%	56%	5%
COc1ccc(/C=N/Nc2snc(SC)c2C#N)cc1OC	-1%	-41%	-28	0%	1%	0%
CCCOc1ccc(NC(=O)CC2C(=O)N(CC)C(=S)N2CCCN2CCN(Cc3ccccc3)CC2)cc1 (stereo unspecified)	-4%	?	-65*	2%	-8%	2%
COc1ccc(OC)c(NC(=O)N2CC(C)Oc3ccc(C)cc32)c1 (stereo unspecified)	/	3%	?	/	-6%	-1%
Cc1ccc(CN(C)c2nc(-c3cccnc3)nc3ccccc23)o1	14%	0%	-27	1%	-8%	3%
Cc1cc(C)cc(NC(=O)CC(C)n2nc(C)cc2C)c1 (stereo unspecified)	/	5%	-2	/	-2%	-4%
SMILES	S-ASM inh	miR-21 reporter	RXFP1 antag	Mito fusion act	ERG Ets-DNA blk	RXFP1 ag
C=C(C)C(=O)OCC(O)CO (stereo unspecified)	/	/	10	/	/	/
CC(C)N1C(=O)/C(=C\c2nc3ccccc3c(=O)[nH]2)c2ccccc21	32µM*	16%	-14	19%	4%	-1%
O=C1N=c2ccccc2=C1c1sc(Nc2ccc(O)cc2)nc1O	?	-57%	-81*	-3%	2%	-2%
CCc1c(C)nc2nncn2c1Nc1ccc(Cl)cc1	/	15%	-5	/	-3%	2%
Cc1ccccc1-n1c(SCC(=O)Nc2ccccc2Cl)nc2n[nH]c(C)c2c1=N	-18%	-13%	-8	11µM*	2%	0%
COCCNC(=O)CSc1nc2cc3c(cc2c(=O)n1CCCC(=O)NCc1ccc2c(c1)OCO2)OCO3	/	-7%	-3	/	-5%	0%
CCN1C(=O)/C(=C\C(=O)c2cccs2)c2cc(Br)ccc21	-11%	-1%	-66*	-6%	12%	2%
CCCS(=O)(=O)N1CCCC(C(=O)Oc2ccc(C)c(C)c2)C1 (stereo unspecified)	-1%	1%	-8	-2%	-13%	-2%
CCCOc1ccc(NC(=O)CC2C(=O)N(CC)C(=S)N2CCNC(C)=O)cc1 (stereo unspecified)	/	-10%	-2	-4%	-5%	0%
CCOc1ccccc1NC(=O)N1CC(CC)Oc2ccccc21 (stereo unspecified)	/	3%	-80*	/	1%	-1%
CCOCCn1ccc2c(OCC(=O)NCc3ccc(F)cc3)cccc2c1=O	/	2%	/	/	-2%	0%
C=CCn1c(NC(=O)c2ccc(Br)o2)c(S(=O)(=O)c2ccccc2)c2nc3ccccc3nc21	262%	-5%	4	11µM*	-5%	20%
N#C/C(=C\c1ccccc1)C(=O)NCc1ccc(F)cc1	-1%	-2%	-65*	3%	9%	1%
O=C(NNC(=O)c1ccc(Br)s1)c1cccc(Cl)c1	-1%	/	-7	8%	-5%	0%
COc1ccc(/C=C2\SC(=S)N(NS(=O)(=O)c3ccccc3)C2=O)c(OC)c1	-11%	0%	-68*	?	13%	4%
